The record followed here is PubChem BioAssay (NCI).

Structures are written as SMILES. About 83,000 compounds went through this panel and 20% of them were active in at least one assay; those are over-represented in the sample as a whole.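 Interpretation: 100, growth as untreated; towards 0, rising growth inhibition; 0, no net growth; 0 to -100, cell death. Compounds scoring below 10 were considered active.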 Unmarked numbers belong to inactive results. The source made the active and inactive calls.

Some test systems named below: DU-145 prostate; K-562 leukemia; MALME-3M melanoma; MDA-MB-231 breast; RXF 393 renal; SF-268 CNS; SF-295 CNS; SF-539 CNS; UACC-257 melanoma; M14 melanoma; HCT-15 colon; HT29 colon; SNB-75 CNS; SNB-19 CNS; U251 CNS; PC-3 prostate; SK-MEL-5 melanoma; UACC-62 melanoma; LOX IMVI melanoma; SK-MEL-28 melanoma.
What all share (experiment): NCI-60 one-dose screen, 48 h (100 = growth as untreated, 0 = no growth, -100 = all killed)
Conditions in all cases: 10 µM unless noted

Regarding `CC1(C)CC[C@]2(C(=O)O)CC[C@]3(C)[C@H](CC[C@@H]4[C@@]5(C)CCC(=O)C(C)(C)[C@@H]5CC[C@]43C)[C@H]2[C@H]1OC(=O)C(F)(F)F`, the growth in the assay with DU-145 prostate was -53.4% [100 µM] (active); in the assay with K-562 leukemia it was 1.66% [100 µM] (active); in the assay on MALME-3M melanoma it was -65% [100 µM] (active); in the assay on MDA-MB-231 breast it was -62.3% [100 µM] (active); in the assay on RXF 393 renal, -82.1% [100 µM] (active); in the assay with SF-268 CNS it was -92.4% [100 µM] (active). Besides, the growth is -62.5% [100 µM] (active) with SF-295 CNS; -86% [100 µM] (active) with SF-539 CNS; -87% [100 µM] (active) in the assay on UACC-257 melanoma; -35.2% [100 µM] (active) in the assay with M14 melanoma; -64% [100 µM] (active) in the assay on HCT-15 colon; -37.7% [100 µM] (active) in the assay with HT29 colon. Also, the growth in the assay with SNB-75 CNS is -36.5% [100 µM] (active); in the assay on SNB-19 CNS, -78.4% [100 µM] (active); with U251 CNS, -71.4% [100 µM] (active); in the assay with PC-3 prostate, -56.4% [100 µM] (active); with SK-MEL-5 melanoma, -94.2% [100 µM] (active); with UACC-62 melanoma, -85.2% [100 µM] (active). Besides, the growth with LOX IMVI melanoma is -99.1% [100 µM] (active); with SK-MEL-28 melanoma it was -58.5% [100 µM] (active).
With `O=C(O)c1cn(C2CC2)c2cc(N3CCN(Cc4c(O)ccc5ccccc45)CC3)c(F)cc2c1=O`, the growth in the assay on DU-145 prostate was 3.75% (active); in the assay with K-562 leukemia it was 58.4%; in the assay with MALME-3M melanoma, 10.9%; in the assay on MDA-MB-231 breast it was 43.6%; with RXF 393 renal, -29.2% (active); in the assay with SF-268 CNS it was 47.1%. Also, the growth with SF-295 CNS was 39.3%; with SF-539 CNS it was -17.7% (active); in the assay with UACC-257 melanoma, 35.1%; in the assay with M14 melanoma it was 47.6%; in the assay on HCT-15 colon, 5.61% (active); with HT29 colon, -46.7% (active). Also, the growth was -20.8% (active) in the assay on SNB-75 CNS; 83.1% with SNB-19 CNS; 37.5% in the assay with U251 CNS; 36.1% in the assay with PC-3 prostate; 58.4% in the assay with SK-MEL-5 melanoma; 38.8% in the assay on UACC-62 melanoma. Besides, the growth in the assay with LOX IMVI melanoma is 37.1%; with SK-MEL-28 melanoma, 27.8%.
`COc1ccc(/C=C/C=C\C(=O)c2ccc(-n3ccnc3)cc2)cc1`: the growth in the assay with DU-145 prostate was 98%; with K-562 leukemia, 66.2%; with MALME-3M melanoma, 92.8%; with MDA-MB-231 breast, 94%; with RXF 393 renal it was 92.7%; with SF-268 CNS, 96.2%. Besides, the growth in the assay on SF-295 CNS was 99.7%; with SF-539 CNS it was 97.9%; in the assay with UACC-257 melanoma, 93.1%; with M14 melanoma, 21.3%; in the assay on HCT-15 colon, 91.3%; in the assay with HT29 colon, 93.4%. For the same molecule, the growth in the assay with SNB-75 CNS was 90.8%; with SNB-19 CNS, 87.6%; in the assay on U251 CNS, 83.3%; in the assay with PC-3 prostate it was 88.8%; with SK-MEL-5 melanoma, 88.6%; in the assay on UACC-62 melanoma it was 79.1%. Further, the growth was 93.5% with LOX IMVI melanoma and 104% in the assay on SK-MEL-28 melanoma.
Turning to `CCOC(=O)c1nn(C2CCCCO2)c2ccc(NS(=O)(=O)c3ccc(C)cc3)cc12` (stereo not given), the growth with DU-145 prostate is 106%; with K-562 leukemia, 82.8%; with MALME-3M melanoma, 102%; in the assay on MDA-MB-231 breast, 94.2%; in the assay with RXF 393 renal, 119%; in the assay with SF-268 CNS it was 96.2%. For the same molecule, the growth in the assay with SF-295 CNS was 99.7%; with SF-539 CNS it was 105%; with UACC-257 melanoma, 97%; in the assay on M14 melanoma, 101%; in the assay on HCT-15 colon it was 105%; in the assay with HT29 colon, 102%. Besides, the growth with SNB-75 CNS was 80.5%; with SNB-19 CNS, 99.6%; with U251 CNS, 90.6%; in the assay on PC-3 prostate, 92.6%; with SK-MEL-5 melanoma, 98.7%; with UACC-62 melanoma, 86.6%. For the same molecule, the growth in the assay on LOX IMVI melanoma was 99.3%; with SK-MEL-28 melanoma, 101%.
For `COc1ccc(C2=C(c3cn(C)c4ccccc34)C(=O)OC2)cc1OC`, the growth is 48.7% in the assay with DU-145 prostate; 18% in the assay on K-562 leukemia; 35.4% with MALME-3M melanoma; 49.8% in the assay with MDA-MB-231 breast; -7.01% (active) in the assay with RXF 393 renal; 52.1% in the assay with SF-268 CNS. For the same molecule, the growth in the assay on SF-295 CNS was 23%; with SF-539 CNS, -12.2% (active); in the assay with UACC-257 melanoma it was 79.7%; in the assay with M14 melanoma it was 50%; in the assay on HCT-15 colon it was 23.7%; in the assay on HT29 colon it was 6.9% (active). In addition, the growth in the assay on SNB-75 CNS was -29.3% (active); with SNB-19 CNS, 38.3%; in the assay on U251 CNS, 35.1%; in the assay with PC-3 prostate, 21.3%; in the assay with SK-MEL-5 melanoma, 16.4%; with UACC-62 melanoma it was 26.8%. Besides, the growth was 49.6% with LOX IMVI melanoma and 69.9% in the assay on SK-MEL-28 melanoma.
Consider `CCn1cc(-c2ccnc(NCCNS(=O)(=O)c3cccc4ccccc34)c2)c(-c2cccc(O)c2)n1`, for which the growth was 97.9% in the assay with DU-145 prostate; 75.7% with K-562 leukemia; 109% with MALME-3M melanoma; 108% in the assay on MDA-MB-231 breast; 92.9% in the assay with RXF 393 renal; 94.7% in the assay on SF-268 CNS. For the same molecule, the growth with SF-295 CNS is 101%; in the assay with SF-539 CNS it was 104%; with UACC-257 melanoma, 109%; in the assay with M14 melanoma it was 103%; in the assay with HCT-15 colon it was 96.7%; with HT29 colon it was 92.9%. Moreover, the growth in the assay with SNB-75 CNS is 107%; with SNB-19 CNS it was 106%; in the assay with U251 CNS it was 53%; with PC-3 prostate, 83.2%; with SK-MEL-5 melanoma it was 95.8%; in the assay with UACC-62 melanoma it was 97.2%. Besides, the growth in the assay on LOX IMVI melanoma is 111%; with SK-MEL-28 melanoma, 107%.
On to `CC(=O)CC(=O)SC1=NCCS1`, for which the growth with DU-145 prostate is 121%; with K-562 leukemia it was 104%; in the assay with MALME-3M melanoma, 140%; in the assay on MDA-MB-231 breast it was 112%; in the assay on RXF 393 renal, 122%; in the assay on SF-268 CNS, 102%. Besides, the growth with SF-295 CNS was 109%; with SF-539 CNS it was 102%; in the assay with UACC-257 melanoma, 98.8%; in the assay on M14 melanoma it was 113%; with HCT-15 colon, 100%; in the assay with HT29 colon, 105%. In addition, the growth was 109% with SNB-75 CNS; 107% in the assay with SNB-19 CNS; 102% in the assay with U251 CNS; 89.9% in the assay with PC-3 prostate; 112% in the assay with SK-MEL-5 melanoma; 115% with UACC-62 melanoma. Also, the growth in the assay with LOX IMVI melanoma is 97.7%; in the assay with SK-MEL-28 melanoma it was 115%.
As to `O=S(=O)(NCCCNc1nccc(-c2c(-c3cccc(F)c3)nc3occn23)n1)c1cccc2ccccc12`, the growth was 41.4% with DU-145 prostate; 4.01% (active) in the assay on K-562 leukemia; 31.1% in the assay with MALME-3M melanoma; -0.0227% (active) in the assay on MDA-MB-231 breast; 47.9% in the assay on RXF 393 renal; 36.6% with SF-268 CNS. Further, the growth is 52.8% with SF-295 CNS; 61.8% with SF-539 CNS; 58.3% in the assay on UACC-257 melanoma; 31.8% in the assay with M14 melanoma; 29.2% in the assay with HCT-15 colon; 5.59% (active) in the assay with HT29 colon. Moreover, the growth with SNB-75 CNS was 62.5%; in the assay on SNB-19 CNS it was 64.7%; in the assay with U251 CNS, 49.8%; with PC-3 prostate, 18.1%; with SK-MEL-5 melanoma, 27%; with UACC-62 melanoma, 31.5%. Further, the growth was 35.3% in the assay with LOX IMVI melanoma and 64.9% in the assay on SK-MEL-28 melanoma.
